Assay outcomes deposited in PubChem by several laboratories.
This is a sample that favours compounds with a hit; in the whole collection about 3.2% have one here.
ANO1 activ: mouse TMEM16A channel activation, primary screen; HEK293 TMEM16A/YFP-H148Q/I152L, iodide quench fluorescence; hits give low values; Q8BHY3; 340,000 tested, 0.3% active; B-score at 10 µM;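 active = fluorescence-ratio B-score plate-corrected deviation score at least 3 library SD below zero, with starting fluorescence score within 5 deviations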;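 also: channel opened by trigger with iodide after compound preincubation; score built on the fluorescence ratio of max minus min over baseline; more negative score means more quench and so TMEM16A activation or potentiation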
PHOSPHO1 block: inhibitors of human PHOSPHO1 phosphatase. Q8TCT1. recombinant PHOSPHO1, absorbance phosphatase assay. inhibition, % at 13.3 µM. 290,000 tested, 1.1% active. AID 1565; in the data active = inhibition above about 60%
Target sequence (Q8TCT1 whole entry, looked up): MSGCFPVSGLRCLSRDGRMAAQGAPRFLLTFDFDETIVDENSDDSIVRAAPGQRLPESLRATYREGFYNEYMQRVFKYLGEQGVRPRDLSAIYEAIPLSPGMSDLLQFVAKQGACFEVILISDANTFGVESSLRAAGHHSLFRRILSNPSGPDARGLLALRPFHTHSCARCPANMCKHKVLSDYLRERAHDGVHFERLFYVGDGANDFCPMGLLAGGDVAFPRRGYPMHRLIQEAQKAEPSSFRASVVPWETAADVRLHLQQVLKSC
TMEM16A inh: inhibitors of mouse TMEM16A calcium-activated chloride channel; normalized B-score (activity score, 25-100; higher = stronger inhibition) at 10 µM; Q8BHY3; HEK293 TMEM16A/YFP iodide influx fluorescence, ionomycin; AID 588511; 310,000 tested, 1.2% active;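 active = ratio plate-corrected score three or more library SD toward inhibition, starting fluorescence score within five deviations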;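 also: score derived from kinetic fluorescence span divided by baseline fluorescence per well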
HDAC3 inhib: inhibitors of human histone deacetylase 3. O15379. recombinant HDAC3, fluorogenic peptide/trypsin coupled, fluorescence. inhibition, % at 8.3 µM. 320,000 tested, 0.15% active. AID 2718; in the data active = inhibition above about 26%, passing the limit was not always enough
CHT allo act: human CHT allosteric activation. Q9GZV3. CHT-expressing cells, membrane potential dye, choline EC20; hits give high values; LV-AA mutant CHT in HEK293 cells. B-score at 10 µM. 310,000 tested, 0.49% active. AID 488977;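 active = initial fluorescence not abnormally high and integrated response B-score, plate-corrected, over 3 SD above library mean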
CHT block: human CHT choline transport inhibition; Q9GZV3; 310,000 tested, 0.86% active; AID 488975; CHT-expressing cells, membrane potential dye, choline response; hits give low values; B-score at 10 µM;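 active = B-score over 3 SD under the library average, and starting fluorescence ratio not unusually high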;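 also: choline stimulus applied at its EC90 after an EC20 pre-addition; B-score computed on integrated fluorescence ratio after choline addition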
Hits are given with their value; 0 = inactive; ? = inconclusive; - = not tested or not shown.

SMILES	ANO1 activ	PHOSPHO1 block	TMEM16A inh	HDAC3 inhib	CHT allo act	CHT block
Cc1[nH]c2ccccc2c1C(=O)Cn1c(=O)oc2ccccc21	0	0	0	0	0	0
Cc1ccc(/C=C2\SC(=S)N(NS(=O)(=O)c3ccc(C)cc3)C2=O)cc1	0	0	0	0	0	0
CC(OC(=O)/C(C#N)=C/c1ccc(N(C)C)cc1)C(=O)N(C)Cc1ccccc1 (stereo not drawn)	-10.1	0	0	0	0	0
Cc1ccc(C(=O)n2cnnc2N)cc1C	0	60.7	0	?	0	0
COc1ccccc1N1CCN(C(=O)c2ccc3c(=O)n(Cc4ccco4)c(=S)[nH]c3c2)CC1	0	82.0	0	0	0	0
CCN(CC)c1ccc(C=NN2CCCCCC2)cc1	0	-	-	-	-	-
C[N+](C)(C)C/C=C1/COCO1	0	90	0	0	0	0
CN(CC(=O)Nc1cc(S(=O)(=O)N2CCCCCC2)ccc1Cl)Cc1ccc2c(c1)OCO2	-13.5	-	-	0	-	-
Cc1ccc(N=C/C(C(=O)C(F)(F)F)=C(\O)c2cccs2)cc1	0	0	0	0	0	0
COc1ccc(C(=O)Nc2ccccc2C(=O)Nc2ccncc2)cc1	0	63	0	0	0	0
CCc1nn(C(CC)C(=O)NCCCc2ccccc2)c(=O)c2cc3occc3n12 (stereo not drawn)	0	0	0	0	0	0
CC(=O)Nc1ccc(NC(=O)C2CC(=O)N(c3cccc(Cl)c3)C2)cc1 (stereo not drawn)	0	0	0	0	0	0
NC(=O)c1cc2cc(Br)ccc2oc1=NCc1ccccc1	-8.5	0	0	0	0	0
C=CC[C@@H](CC(=O)N(CCO)Cc1ccccc1)C(=O)N[C@@H](COC(=O)[C@@H](CC=C)Cc1ccc(F)cc1)Cc1c[nH]c2ccccc12	0	-	-	39	-	-
CCCC(c1nnnn1Cc1cccs1)N1CCN(c2nc3ccccc3s2)CC1 (stereo not drawn)	-13	0	0	0	0	0
Clc1ccc(-c2nsc(N3CCOCC3)n2)c(Cl)c1	0	0	0	0	0	0
Cn1cccc1/C=N/n1c(-c2ccc(Cl)cc2)n[nH]c1=S	0	66	0	0	0	0
COc1cc(/C=C2\SC(=S)N(NC(C)=O)C2=O)ccc1OC(=O)c1ccco1	0	-	-	27.4	-	-
COc1ccc(C2NC(=O)c3sc(=S)n(-c4ccccc4)c3N2)cc1 (stereo not drawn)	0	0	0	0	0	0
COc1ccc(Cl)cc1NC(=S)NCCSc1ccc(C)cc1	0	0	100	0	0	0
O=C(Nc1ccc(NC(=O)C2CCCCC2)nc1)c1ccccn1	0	62.9	0	0	0	0
CCN(c1cccc(C)c1)S(=O)(=O)c1ccc2c(c1)CCCN2C(C)=O	0	0	0	0	0	0
CC(C(c1ccc2c(c1)OCO2)c1c(N)n(C)c(=O)n(C)c1=O)[N+](=O)[O-] (stereo not drawn)	0	-	0	0	0	0
CCOc1ccccc1NC(=O)COc1coc(CN2CCc3ccccc32)cc1=O	0	-	0	-	0	0
CCOC(=O)c1c(C)[nH]c(C(=O)COC(=O)c2ccc(O)cc2O)c1C	0	0	0	0	0	0
SMILES	ANO1 activ	PHOSPHO1 block	TMEM16A inh	HDAC3 inhib	CHT allo act	CHT block
Cc1nnc(NC(=O)CSc2ccc3nnc(-c4ccccn4)n3n2)s1	0	0	0	0	0	0
COc1ccc(C2c3[nH]c4ccccc4c3CCN2CCCn2cccn2)c(C)c1C (stereo not drawn)	0	0	0	0	0	0
O=C1/C(=N\S(=O)(=O)c2cccs2)C([n+]2ccccc2)=C([O-])c2ccccc21	-11	0	0	0	0	0
COc1ccc(CN2CCCC(CNC(=O)c3ccc(F)cc3)C2)c(F)c1 (stereo not drawn)	0	0	0	0	0	0
O=C(NCCOc1ccc(F)cc1)c1ccccc1SCc1ccccc1	0	0	25	0	0	0
O=C(Nc1nc(-c2ccco2)c(-c2ccco2)s1)C1CC(=O)N(c2ccc3c(c2)OCCO3)C1 (stereo not drawn)	-6.24	0	0	0	0	0
COc1ccc(-c2noc(CCC(=O)N3CCN(c4cccc(C(F)(F)F)c4)CC3)n2)cc1	0	0	100	0	0	0
COc1ccc(C)cc1-n1nnnc1SCc1csc(C)n1	0	0	0	0	0	0
O=C1NC(c2ccccc2)=NC1(NS(=O)(=O)c1ccc(Cl)cc1)C(F)(F)F (stereo not drawn)	0	0	0	0	0	0
Cc1cc(NC(=O)CN(C)S(=O)(=O)c2ccc(-c3ccc(=O)[nH]n3)s2)ccc1Br	0	0	0	0	0	0
C=CCOC(=O)C1=C(C)NC(SCC(=O)NC(=O)OCC)=C(C#N)C1c1cccnc1 (stereo not drawn)	0	78	0	0	0	0
Cc1ccc(-n2c(Cc3cccn3C)nnc2SCC(=O)N2CCN(c3ccccc3)CC2)cc1	0	77	0	0	0	0
CC(C)[C@H](N)c1nnc(SCC(=O)c2ccc(Cl)cc2)o1	0	82	0	0	0	0
Cc1ccc(-c2nc3c(c(=O)[nH]c(=O)n3CC(C)C)n2CC(C)C)cc1[N+](=O)[O-]	-4.6	0	0	0	0	0
COc1ccccc1NC(=O)CSc1nnc(NC(=O)c2ccco2)s1	0	0	0	0	0	0
CCN(CC)C(=O)NC1CCCCCCC1	0	60.0	0	0	0	0
COc1ccc(F)cc1C(=O)C1CCCN(Cc2ccc3c(c2)OCCO3)C1 (stereo not drawn)	0	0	0	0	0	0
Cc1ccc(S(=O)(=O)Nc2nc(-c3ccc(F)cc3)cs2)cc1	0	0	0	0	0	0
N#C/C(=C\c1ccc(OCc2ccccc2)cc1)C(N)=O	0	0	0	0	0	0
CCOC(=O)N1CCN(S(=O)(=O)c2ccc(C(=O)N(CCCN(C)C)c3nc4ccc(Cl)cc4s3)cc2)CC1	0	62.8	0	0	0	0
CCNc1ccc(Br)cc(C(=O)/C=C/c2c(Cl)cccc2Cl)c1=O	0	0	0	0	0	0
O=C(NC1CCCCCC1)C(=O)NC1CC1	0	0	0	0	0	0
Cc1cc(NC(=O)CSc2nc(-c3ccco3)cc(C(F)(F)F)n2)n(-c2ccccc2)n1	0	0	0	0	0	0
CCOC(=O)N1CCN(CCC(=O)Nc2cc(C)ccc2OC)CC1	0	0	0	0	0	0
CC(C)N=c1scc(-c2ccco2)n1/N=C/c1ccc(O)c(O)c1	0	0	100	0	0	0
SMILES	ANO1 activ	PHOSPHO1 block	TMEM16A inh	HDAC3 inhib	CHT allo act	CHT block
Nn1c(Cc2cccc3ccccc23)n[nH]c1=S	0	0	0	0	0	0
O=C(O)c1ccccc1C(=O)Nc1nccs1	0	0	0	0	0	0
Cc1ccc(NC(=O)CN(C)Cc2cccs2)cc1Cl	0	0	0	0	0	0
Cc1cc(CSC(=N)N)c(CSC(=N)N)cc1C	0	0	0	0	12	0
COC(=O)c1ccc(CNC(=O)COC(=O)c2cccs2)cc1	0	-	-	0	-	-
COC(=O)Nc1nnc(-c2ccncc2)s1	0	62	0	0	0	0
O=C(CCCOc1cccc(Br)c1)NCCOc1ccccc1	0	0	0	0	0	0
